Source: PubChem BioAssay

Assay: probe aLAP1 signal on lysate-treated microarray – cell lysate, small-molecule microarray, COS7 lysate, primary screen (AID 1124);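 further: lysate comes from COS7 cells expressing LAP1 and is applied at 0.3 µg/mL; score merges spot fluorescence near 667 nm with signal-to-noise over triplicate slides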
Settings: probe aLAP1, fluorescence, higher = more signal

SMILES | composite z-score
C[C@@H]1NC(=O)[C@@H](Cc2ccccc2)NC(=O)[C@@]23C(=O)N[C@@H](Cc4ccccc4)C2[C@H](C)[C@@]2(C)O[C@H]2C3/C=C/C/C=C\CNC1=O (stereo not given in full) | 0.074
COc1cccc(C)c1NC(=O)O[C@H]1[C@H](OC(=O)Nc2ccc3c(c2)OCO3)[C@@H](OC(=O)Nc2ccc3c(c2)OCO3)[C@@H](OC)O[C@@H]1CO | 1.29
C=C(COC)/C(=C/C[C@H](OC(=O)c1ccncc1)c1ccc(CO)o1)c1cnc2ccccc2c1 | 1.12
CC(C)=C1C(=O)C(c2ccccc2)=C2CN3C(=O)N(CCc4ccccc4)C(=O)[C@]3(Cc3ccc(C(F)(F)F)cc3)[C@H]21 | 0.224
CCCCNC(=O)c1ccc(C#CC(C)(C)C)c(OC(C)=O)c1 | -0.0555
C=CCC(OC(C)=O)[C@@H]1[C@@H](N(Cc2cccc3ccccc23)C(=O)Cc2ccc(OC)cc2)c2cc(OCCCO)ccc2N1C(=O)c1ccc(-c2ccccc2)cc1 (stereo not given in full) | 0.181
COc1cc(NN2C(C(O)c3ccc(N(C)C)cc3)C=CC3C(=O)N(c4ccccc4)C(=O)C32)cc(OC)c1OC (stereo not given) | -0.196
CCCC[C@@H](O)C1=C(COC)C[C@H]2C(=O)N(C)C(=O)[C@H]2[C@H]1CO | 0.0048
CC1CC/C=C\[C@H]2OC34C=CCN(c5ccc6ccccc6c5)C(=O)[C@H]3N(CCCO)C(=O)[C@@H]4C2C(=O)O1 (stereo not given in full) | -0.701
CC(C)C(CO)N1C(=O)[C@@H]2[C@H]3C(=O)OCC=C[C@H]3OC23C=CCN(c2ccc(Cl)cc2)C(=O)[C@@H]13 (stereo not given in full) | -0.364
CCCN1C(=O)[C@@]2(Cc3ccccc31)N=C(c1ccc(OCCCO)cc1)O[C@H]2c1ccccc1 | 0.587
O=C(O)[C@@H]1[C@@H]2C(=O)N(c3ccccc3)C(=O)[C@@H]2C[C@@H]1Sc1ccccc1 | 0.627
COCCOC(=O)N1C(=O)[C@@]2(c3cc(C#CCNC(N)=O)ccc31)[C@H](C(N)=O)[C@H]1C(=O)O[C@H](c3ccccc3)[C@H](c3ccccc3)N1[C@@H]2c1ccccc1OCCO | 0.521
COC(=O)[C@@]1(Cc2ccc(OC)cc2)[C@H]2c3cc(C(=O)N4CCCC4)n(CCO)c3C[C@H]2CN1C(=O)c1ccccc1 | 0.57
C[N+](C)(C)CCCCCCNC(=O)[C@@H]1C[C@@H]2C(=O)N3CCC[C@H]3C(=O)N2[C@@H]1c1ccc(O)cc1 | 0.326
O=C1O[C@@H](c2ccccc2)[C@@H](c2ccccc2)N2[C@@H](c3ccc(O)cc3)[C@]3(C(=O)Nc4ccc(C#CCCO)cc43)[C@@H](C(=O)N3CCN(c4ncccn4)CC3)[C@H]12 | -0.143
CC(C)c1ccc(NN2C(C(O)c3ccc(F)cc3)C=CC3C(=O)N(c4ccccc4)C(=O)C32)cc1 (stereo not given) | 0.846
C[N+](C)(C)CCCC[C@@H]1NC(=O)[C@@H]2C[C@H](C(=O)NCCCCCCN)[C@H](c3cccc(OCCO)c3)N2C1=O | 0.731
Cc1ccc(S[C@]2(C(=O)NCC(F)(F)F)CC(=O)N(Cc3cc(C(F)(F)F)cc(C(F)(F)F)c3)[C@@H]2c2ccc(CO)cc2I)cc1 | -0.0008
C=C[C@H]1C(C(=O)OCC)=CC[C@@H](c2ccccc2)N1S(=O)(=O)c1ccc(C)cc1 | 0.516
CCCCN1CC=CC23O[C@@H]4/C=C\CCCOC(=O)C4[C@H]2C(=O)N(CCO)[C@@H]3C1=O (stereo not given in full) | -0.0065
CCCCN1CC=CC23O[C@@H]4/C=C\CCC(C)OC(=O)C4[C@H]2C(=O)N(CCCO)[C@@H]3C1=O (stereo not given in full) | 0.359
O=C(NCc1ccc(F)cc1)[C@H]1C[C@H]2C(=O)NCC(=O)N2[C@H]1c1ccc(O)cc1 | 0.112
CCOC(=O)C[C@H]1[C@H](OC(=O)Cc2ccc3c(c2)OCO3)[C@@H](NC(=O)c2ccc3ccccc3n2)c2cc(OCCCO)ccc2N1C(=O)c1ccccc1 | -0.115
COc1cc2c(cc1O)C(C1CC1)N(C)CC2 (stereo not given) | -0.308
COC(=O)C1=CC(CCCO)=CC(c2cccs2)N(Cc2cccc(OC(F)(F)F)c2)C=C1C(=O)OC (stereo not given) | 0.718
COCCCNC(=O)[C@@]1(Sc2ccc(C)cc2)CC(=O)N(C2Cc3ccccc3C2)[C@@H]1c1ccc(CO)cc1 | 0.352
CN(C)c1ccc(C(O)C2C=CC3C(=O)NC(=O)C3N2Nc2ccccn2)cc1 (stereo not given) | 0.282
COc1ccccc1CN1C(=O)c2ccccc2[C@](Cc2ccccc2I)(C(=O)O)[C@@H]1c1ccc(CO)cc1 | 0.704
CC(C)N1CC=CC23O[C@@H]4C=CCCOC(=O)C4[C@H]2C(=O)N(CCCO)[C@@H]3C1=O (stereo not given in full) | 0.303
